The structures appear in SMILES notation. Results filed as inconclusive are left out. A call without a number means that no potency is given here. Active and inactive are the calls of the source. Calls come from the whole dose curve; as a rule, active = well fitted cell-killing curve with a large enough effect; inconclusive = small, poorly fitted or top-dose-only effect; inactive = flat fitted curve, though single readings scatter.

A short description of the assay: Cell Viability - LYMP2-025 (AID 976).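 Note: cells exposed to compound for 24 h at 37 °C.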 To be noted: LYMP2-025 lymphoblastoid cell viability; series mostly up to 92.2 µM. An excerpt:
NIH Chemical Genomics Center [NCGC]
NIH Molecular Libraries Screening Centers Network [MLSCN]
National Institutes of Environmental Health Sciences [NIEHS]
National Toxicology Program [NTP]
We have developed a 1536-well cell-based assay for quantitative high throughput screening (qHTS) against a number of cell lines to determine in vitro cytotoxicity of small molecules. This particular assay uses a human lymphoblastoid cell line (LYMP2-025) purchased from Coriell Institute for Medical Research.
NCGC Assay Protocol Summary:
The CellTiter-Glo luminescent cell viability assay (Promega) is a homogeneous method to measure the number of viable cells in culture. The end point readout of this assay is based on quantitation of intracellular ATP, an indicator of metabolic activity, using the luciferase reaction. Luciferase catalyzes the oxidation of beetle Luciferin to oxyluciferin and light in the presence of ATP. The luminescent signal is proportional to amount of ATP present.
Using the CellTiter-Glo luminescent cell viability assay, the amount of cellular ATP was measured in the lymphoblastoid cell line with complete culture medium following compound treatment for 24 hours. The assay was performed in opaque white Kalypsys 1536-well plates. In the screen, tetraoctylammonium bromide was used as positive control. Library compounds were measured for their ability to cause acute toxicity in the cell line, as reflected by a decrease in intracellular ATP levels, in a concentration-dependent manner. […] AC50 values were determined from concentration-response data modeled with the standard Hill equation.
qHTS protocol for CellTiter Glo lymphoblastoid cellular assay
[Step] [Parameter] [Value] [Description]
1. Reagent; 5 uL; 2500 lymphoblastoid cells/well
2. Time; 5 hr; 37 C incubation
4. Controls; 23 nL; Tetraoctylammonium bromide 6.4pM to 92 uM
5. Time; 24 hr; 37 C incubation
6. Reagent; 5 uL; CellTiter Glo reagent
7. Time; 30 min; Room Temperature
8. Detection; Luminescence; Viewlux plate reader
Keywords: cell viability, cytotoxicity, lymphoblastoid cell line, luminescence, NTPHTS, NTPHTS_NCGC, NIEHS, DSSTox, MLSMR, MLSCN, NIH Roadmap, qHTS, NCGC
Take `CC(=O)CC(=O)Nc1ccccc1`: the Potency result is “inactive”.

As for `Cc1ccc(C(=O)O)cc1[N+](=O)[O-]`, the Potency entry was “inactive”.

In the case of `C=CC1CO1` (stereo not given), the Potency entry is “inactive”.

Turning to `c1ccc2c(c1)ccc1ccccc12`, the Potency entry was “inactive”.

Consider `c1ccc(SCCSc2ccccc2)cc1`, for which the Potency entry is “inactive”.

As for `COc1ccc(C(=O)Nc2ccccc2)cc1[N+](=O)[O-]`, the Potency entry is “inactive”.

On to `Cc1ccc(S(N)(=O)=O)cc1`, for which the Potency entry is “inactive”.

Turning to `O=[N+]([O-])c1cccc(I)c1`, the Potency result was “inactive”.

Turning to `CCCCCCCCC1CO1` (stereo not given), the Potency entry was “inactive”.

As to `CC(CCC(=O)O)(c1ccc(O)cc1)c1ccc(O)cc1`, the Potency result was “inactive”.

With `Cc1cc(=O)oc2cc(O)cc(O)c12`, the Potency entry is “inactive”.

Turning to `CC(=O)OC1CC(C)OC(C)O1` (stereo not given), the Potency result was “inactive”.

`Oc1ccc2c(c1)OCO2`: the Potency entry was “inactive”.

With `CCCCC(CC)COC(=O)COc1ccc(Cl)cc1Cl` (stereo not given), the Potency entry was “inactive”.

In the case of `CC(C)S`, the Potency result was “inactive”.

For `C=Cc1cccc(C)c1`, the Potency result was “inactive”.

`CCOC(=O)C1OC1c1ccccc1` (stereo not given): the Potency entry is “inactive”.

For `O=CC(=O)c1ccccc1`, the Potency entry is “inactive”.

For the molecule `Nc1cc([N+](=O)[O-])ccc1O`, the Potency entry was “inactive”.

Take `O=[N+]([O-])c1ccc(F)cc1F`: the Potency entry was “inactive”.

Consider `NC(=O)Nc1nc2ccccc2[nH]1`, for which the Potency result is “inactive”.

As for `Cc1cccnc1`, the Potency entry is “inactive”.

As to `Nc1ccc(N=Nc2ccccc2)c(N)c1`, the Potency result is “inactive”.

With `O=C1c2ccccc2C(=O)C1(O)O`, the Potency result was “inactive”.

As to `O=[N+]([O-])c1ccccc1Nc1ccccc1`, the Potency entry is “inactive”.

As for `C/C(Cl)=C/CCl`, the Potency entry was “inactive”.

On to `c1ccc(COCc2ccccc2)cc1`, for which the Potency entry was “inactive”.

`CCCCNCC`: the Potency result was “inactive”.

Turning to `CN(C)c1ccc(Cc2ccc(N(C)C)cc2)cc1`, the Potency entry is “inactive”.

For `Cc1cc2nc(N)sc2cc1C`, the Potency entry was “inactive”.

In the case of `c1cc2c3c(c1)ccc1cccc(c13)C2`, the Potency entry is “inactive”.

On to `C[Si](C)(C)Cl`, for which the Potency result was “inactive”.

With `C=CC(C)(O)CCCC(C)CCCC(C)CCCC(C)C` (stereo not given), the Potency result is “inactive”.

With `CCCC(=O)OC(=O)CCC`, the Potency result was “inactive”.

Take `OC1CCCCC1`: the Potency result is “inactive”.

For `CC(=O)OC(C(=O)c1ccccc1)c1ccccc1` (stereo not given), the Potency entry was “inactive”.

For the molecule `Brc1ccc(-c2ccccc2)cc1`, the Potency entry was “inactive”.

As for `OCC(CO)(CBr)CBr`, the Potency entry is “inactive”.

With `Oc1c(Cl)cc(Cl)c(Cl)c1Cl`, the Potency entry was “inactive”.

Turning to `Nc1ccccc1O`, the Potency result is “inactive”.
